The source of these data is PMC7862700, “An all-to-all approach to the identification of sequence-specific readers for epigenetic DNA modifications on cytosine”.

Common to all, as to assay: DAPPL (digital affinity profiling via proximity ligation, sequencing); 10 mM Tris-HCl pH 7.5, 50 mM NaCl, 1 mM DTT, 4% glycerol, room temperature, 30 min; GST-TFs on glutathione beads, 16-mer random dsDNA library, 0.1% formaldehyde crosslink after washing; high values mean tight binding
Common to all, as to settings: protein: recombinant; tags: N-terminal GST; dsDNA, one strand shown

The target of one experiment is T1, FLI1 (Homo sapiens, UniProt Q01543 1-452).
T1 sequence: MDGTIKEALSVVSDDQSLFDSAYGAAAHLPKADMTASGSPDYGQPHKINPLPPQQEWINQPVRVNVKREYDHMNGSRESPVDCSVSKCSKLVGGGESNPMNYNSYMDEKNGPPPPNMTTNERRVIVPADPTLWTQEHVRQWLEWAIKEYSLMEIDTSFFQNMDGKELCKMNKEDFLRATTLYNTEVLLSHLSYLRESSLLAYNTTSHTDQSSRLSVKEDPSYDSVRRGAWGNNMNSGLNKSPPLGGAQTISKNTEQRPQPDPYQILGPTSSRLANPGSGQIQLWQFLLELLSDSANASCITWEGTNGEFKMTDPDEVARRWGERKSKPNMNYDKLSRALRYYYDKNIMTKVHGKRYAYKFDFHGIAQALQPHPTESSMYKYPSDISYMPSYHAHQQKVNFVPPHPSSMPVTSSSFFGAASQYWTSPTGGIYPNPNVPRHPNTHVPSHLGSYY
The essentials: (§1)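 A tag-only sample was pooled with DNA-barcoded human transcription factors that had been expressed in yeast as GST fusions and captured on glutathione beads. The pools were incubated for 30 min at room temperature with 200 nmole of a random double-stranded 16-mer DNA library in Tris/NaCl/DTT/glycerol buffer, then washed, crosslinked with 0.1% formaldehyde, proximity-ligated (BsaI/T4 ligase, 1 h, 37 °C), PCR-amplified and sequenced on an Illumina NextSeq500. Binding signal is each hexamer's read frequency for a factor divided by its frequency for the tag-only sample.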

For another experiment, the target named is T2, ELK1 (Homo sapiens, UniProt P19419 1-428).
T2 sequence: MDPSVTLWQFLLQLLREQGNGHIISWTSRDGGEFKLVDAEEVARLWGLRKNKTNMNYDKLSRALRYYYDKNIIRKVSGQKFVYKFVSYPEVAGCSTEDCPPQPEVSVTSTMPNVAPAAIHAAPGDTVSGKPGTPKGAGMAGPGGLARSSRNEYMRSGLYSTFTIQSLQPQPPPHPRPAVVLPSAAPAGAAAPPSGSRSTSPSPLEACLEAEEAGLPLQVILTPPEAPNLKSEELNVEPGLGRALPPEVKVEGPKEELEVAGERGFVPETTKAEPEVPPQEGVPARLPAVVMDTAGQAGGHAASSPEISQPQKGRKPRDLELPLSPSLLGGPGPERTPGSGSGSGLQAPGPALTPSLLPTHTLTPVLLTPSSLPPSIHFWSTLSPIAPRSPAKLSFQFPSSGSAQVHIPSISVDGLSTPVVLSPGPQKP
The essentials:
as §1

The next experiment concerns the target T3, GABPA (Homo sapiens, UniProt Q06546 1-454).
T3 sequence: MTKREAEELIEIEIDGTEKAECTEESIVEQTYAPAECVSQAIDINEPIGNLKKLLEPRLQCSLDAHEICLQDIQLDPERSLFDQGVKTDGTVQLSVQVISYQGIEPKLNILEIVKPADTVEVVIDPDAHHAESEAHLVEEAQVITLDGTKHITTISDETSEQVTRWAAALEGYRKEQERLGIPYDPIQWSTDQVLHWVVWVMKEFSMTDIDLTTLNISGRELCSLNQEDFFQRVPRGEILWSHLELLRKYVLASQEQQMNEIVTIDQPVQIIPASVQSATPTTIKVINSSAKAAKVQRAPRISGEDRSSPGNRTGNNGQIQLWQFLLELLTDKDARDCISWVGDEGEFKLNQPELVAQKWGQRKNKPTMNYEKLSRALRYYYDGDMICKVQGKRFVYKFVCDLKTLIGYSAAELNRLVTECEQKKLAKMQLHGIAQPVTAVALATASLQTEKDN
The procedure, abridged:
as §1

Another experiment deals with T4, ERG (Homo sapiens, UniProt P11308 1-479).
T4 sequence: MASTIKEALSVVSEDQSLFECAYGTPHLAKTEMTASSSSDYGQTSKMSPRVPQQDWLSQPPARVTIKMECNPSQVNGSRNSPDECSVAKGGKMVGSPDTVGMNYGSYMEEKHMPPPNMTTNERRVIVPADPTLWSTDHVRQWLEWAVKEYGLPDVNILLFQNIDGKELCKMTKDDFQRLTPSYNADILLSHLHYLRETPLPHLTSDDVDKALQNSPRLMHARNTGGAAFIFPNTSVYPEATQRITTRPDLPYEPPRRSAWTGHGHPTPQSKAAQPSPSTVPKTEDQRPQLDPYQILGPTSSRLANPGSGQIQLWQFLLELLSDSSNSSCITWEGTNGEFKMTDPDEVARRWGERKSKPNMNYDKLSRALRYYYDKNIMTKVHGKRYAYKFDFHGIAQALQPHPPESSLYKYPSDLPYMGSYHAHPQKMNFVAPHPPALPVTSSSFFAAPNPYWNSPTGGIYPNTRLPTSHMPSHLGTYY
The procedure, abridged:
as §1

A further experiment addresses ELF1 (Homo sapiens, UniProt P32519 1-619). The essentials:
as §1

Another experiment concerns the target T5, EHF (Homo sapiens, UniProt Q9NZC4 1-300).
T5 sequence: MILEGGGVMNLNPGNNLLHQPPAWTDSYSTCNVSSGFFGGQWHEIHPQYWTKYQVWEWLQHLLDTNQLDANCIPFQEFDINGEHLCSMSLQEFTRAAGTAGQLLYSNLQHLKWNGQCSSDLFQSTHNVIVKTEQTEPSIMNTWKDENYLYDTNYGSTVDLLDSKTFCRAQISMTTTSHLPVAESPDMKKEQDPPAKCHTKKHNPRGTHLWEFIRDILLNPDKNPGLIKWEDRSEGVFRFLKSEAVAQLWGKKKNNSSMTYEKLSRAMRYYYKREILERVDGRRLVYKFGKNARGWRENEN
The essentials: as §1

The target in another experiment is SPI1 (Homo sapiens, UniProt P17947 1-270). The essentials:
as §1

The target in a further experiment is SPIB (Homo sapiens, UniProt Q01892 1-262). The essentials:
as §1

The next experiment has as its target T6, FEV (Homo sapiens, UniProt Q99581 1-238).
T6 sequence: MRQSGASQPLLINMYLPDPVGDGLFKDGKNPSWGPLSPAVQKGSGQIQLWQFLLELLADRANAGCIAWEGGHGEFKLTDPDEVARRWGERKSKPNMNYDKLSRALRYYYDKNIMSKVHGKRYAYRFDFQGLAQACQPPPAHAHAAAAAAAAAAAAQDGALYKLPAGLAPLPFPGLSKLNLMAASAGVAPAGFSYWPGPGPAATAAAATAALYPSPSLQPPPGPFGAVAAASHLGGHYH
The essentials:
as §1

For another experiment, the target named is ETV5 (Homo sapiens, UniProt P41161 1-510). The essentials:
as §1

In a further experiment the target is ELF4 (Homo sapiens, UniProt Q99607 1-663). The procedure, abridged:
as §1

Another experiment concerns the target ETV1 (Homo sapiens, UniProt P50549 1-477). The procedure, abridged:
as §1

Another experiment addresses T7, ERF (Homo sapiens, UniProt P50548 1-548).
T7 sequence: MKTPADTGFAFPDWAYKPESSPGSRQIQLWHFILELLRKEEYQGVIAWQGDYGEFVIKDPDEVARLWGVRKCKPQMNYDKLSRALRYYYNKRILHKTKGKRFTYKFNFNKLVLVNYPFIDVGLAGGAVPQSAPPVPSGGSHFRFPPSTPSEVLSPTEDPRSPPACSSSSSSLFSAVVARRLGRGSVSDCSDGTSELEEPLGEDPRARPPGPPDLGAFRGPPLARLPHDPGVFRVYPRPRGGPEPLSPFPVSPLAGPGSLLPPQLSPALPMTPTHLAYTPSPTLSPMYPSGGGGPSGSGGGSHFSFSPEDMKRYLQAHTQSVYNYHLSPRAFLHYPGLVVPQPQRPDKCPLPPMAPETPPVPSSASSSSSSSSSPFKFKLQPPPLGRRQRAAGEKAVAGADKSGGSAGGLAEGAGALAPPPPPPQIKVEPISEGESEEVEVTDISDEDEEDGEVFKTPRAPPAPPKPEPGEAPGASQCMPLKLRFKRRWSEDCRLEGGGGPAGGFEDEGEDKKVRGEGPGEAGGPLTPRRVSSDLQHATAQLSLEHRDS
The procedure, abridged: as §1

In a further experiment the target is T8, ETV3L (Homo sapiens, UniProt Q6ZN32 1-361).
T8 sequence: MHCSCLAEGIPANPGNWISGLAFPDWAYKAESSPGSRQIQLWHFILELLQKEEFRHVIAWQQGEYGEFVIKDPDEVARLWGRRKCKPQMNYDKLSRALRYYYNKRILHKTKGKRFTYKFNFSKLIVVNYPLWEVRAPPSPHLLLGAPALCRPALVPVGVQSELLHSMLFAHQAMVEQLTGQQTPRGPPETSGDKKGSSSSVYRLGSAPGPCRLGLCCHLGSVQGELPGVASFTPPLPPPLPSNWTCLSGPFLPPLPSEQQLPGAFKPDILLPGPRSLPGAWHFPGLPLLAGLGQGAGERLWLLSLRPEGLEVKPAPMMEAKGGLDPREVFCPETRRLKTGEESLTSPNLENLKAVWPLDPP
The procedure, abridged: as §1

The next experiment deals with T9, ETS2 (Homo sapiens, UniProt P15036 1-469).
T9 sequence: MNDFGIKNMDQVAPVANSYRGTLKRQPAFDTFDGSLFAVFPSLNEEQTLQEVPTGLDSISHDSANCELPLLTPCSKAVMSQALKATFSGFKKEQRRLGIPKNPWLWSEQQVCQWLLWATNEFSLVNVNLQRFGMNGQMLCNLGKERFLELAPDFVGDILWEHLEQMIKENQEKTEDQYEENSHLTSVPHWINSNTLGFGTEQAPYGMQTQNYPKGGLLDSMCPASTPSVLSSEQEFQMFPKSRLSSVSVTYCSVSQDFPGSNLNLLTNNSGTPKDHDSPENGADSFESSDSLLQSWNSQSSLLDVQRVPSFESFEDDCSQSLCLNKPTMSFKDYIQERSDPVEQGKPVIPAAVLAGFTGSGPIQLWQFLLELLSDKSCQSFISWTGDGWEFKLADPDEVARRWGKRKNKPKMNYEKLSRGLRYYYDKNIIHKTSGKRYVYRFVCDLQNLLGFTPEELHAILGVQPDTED
The procedure, abridged:
as §1

The next experiment addresses T10, SPDEF (Homo sapiens, UniProt O95238 1-335).
T10 sequence: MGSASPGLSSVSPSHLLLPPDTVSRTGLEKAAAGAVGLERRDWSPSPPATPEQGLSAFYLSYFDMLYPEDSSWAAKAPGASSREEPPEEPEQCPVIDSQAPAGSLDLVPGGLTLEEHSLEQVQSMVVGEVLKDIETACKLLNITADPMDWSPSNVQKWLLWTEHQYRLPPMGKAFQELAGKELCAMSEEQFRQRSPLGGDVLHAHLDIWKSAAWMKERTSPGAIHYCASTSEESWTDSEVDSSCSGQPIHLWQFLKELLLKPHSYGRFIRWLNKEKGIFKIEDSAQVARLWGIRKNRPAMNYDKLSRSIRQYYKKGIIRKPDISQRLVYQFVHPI
The essentials:
as §1

The next experiment concerns the target T11, ELF5 (Homo sapiens, UniProt Q9UKW6-2 1-255).
T11 sequence: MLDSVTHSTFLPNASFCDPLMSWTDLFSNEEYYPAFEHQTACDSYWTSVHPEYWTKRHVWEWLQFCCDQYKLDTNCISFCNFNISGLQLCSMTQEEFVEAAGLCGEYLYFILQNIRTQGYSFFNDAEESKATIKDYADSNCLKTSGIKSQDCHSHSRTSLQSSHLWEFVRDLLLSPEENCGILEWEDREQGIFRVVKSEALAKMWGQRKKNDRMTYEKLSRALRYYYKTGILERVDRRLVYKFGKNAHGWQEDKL
The procedure, abridged: as §1

The target of a further experiment is T12, ETV3 (Homo sapiens, UniProt P41162-2 1-143).
T12 sequence: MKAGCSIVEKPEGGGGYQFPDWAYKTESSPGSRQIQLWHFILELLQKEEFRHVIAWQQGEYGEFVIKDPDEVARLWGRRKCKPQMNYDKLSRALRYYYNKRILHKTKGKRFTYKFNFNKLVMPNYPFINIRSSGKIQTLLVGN
The procedure, abridged: as §1

In a further experiment the target is ETV6 (Homo sapiens, UniProt P41212 1-452). The essentials: as §1
Sequence of ETV6 (P41212 whole entry): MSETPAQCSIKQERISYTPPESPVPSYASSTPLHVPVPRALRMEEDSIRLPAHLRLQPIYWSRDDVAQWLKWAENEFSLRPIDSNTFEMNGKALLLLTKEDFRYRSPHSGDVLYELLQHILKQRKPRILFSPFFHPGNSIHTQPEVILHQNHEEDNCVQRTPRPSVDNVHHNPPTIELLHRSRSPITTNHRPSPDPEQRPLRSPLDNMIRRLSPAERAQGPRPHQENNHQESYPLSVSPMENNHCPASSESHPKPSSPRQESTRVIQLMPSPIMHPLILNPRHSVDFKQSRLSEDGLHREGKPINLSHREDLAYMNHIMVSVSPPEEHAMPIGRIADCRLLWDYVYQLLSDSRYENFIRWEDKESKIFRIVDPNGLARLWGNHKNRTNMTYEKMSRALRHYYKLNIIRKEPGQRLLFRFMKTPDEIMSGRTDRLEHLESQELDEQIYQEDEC

Sequence of ELF4 (Q99607 whole entry): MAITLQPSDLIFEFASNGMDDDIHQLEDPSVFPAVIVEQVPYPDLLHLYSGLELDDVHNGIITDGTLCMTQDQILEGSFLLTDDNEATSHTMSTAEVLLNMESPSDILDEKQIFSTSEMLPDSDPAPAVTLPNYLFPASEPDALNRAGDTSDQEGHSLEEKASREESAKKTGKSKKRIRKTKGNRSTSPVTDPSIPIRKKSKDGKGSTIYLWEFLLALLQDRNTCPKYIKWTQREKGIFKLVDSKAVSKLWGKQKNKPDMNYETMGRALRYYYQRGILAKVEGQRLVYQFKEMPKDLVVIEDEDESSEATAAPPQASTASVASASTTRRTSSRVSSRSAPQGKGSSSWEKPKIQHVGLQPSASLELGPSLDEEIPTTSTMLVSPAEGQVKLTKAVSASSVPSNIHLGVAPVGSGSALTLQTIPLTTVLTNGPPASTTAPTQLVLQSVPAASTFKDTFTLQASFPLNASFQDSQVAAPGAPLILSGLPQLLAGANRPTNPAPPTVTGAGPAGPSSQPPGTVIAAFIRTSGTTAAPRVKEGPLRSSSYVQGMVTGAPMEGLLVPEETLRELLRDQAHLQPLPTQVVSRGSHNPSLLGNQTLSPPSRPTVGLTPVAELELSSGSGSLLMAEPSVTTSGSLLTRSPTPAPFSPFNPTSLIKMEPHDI
Sequence of ETV5 (P41161 whole entry): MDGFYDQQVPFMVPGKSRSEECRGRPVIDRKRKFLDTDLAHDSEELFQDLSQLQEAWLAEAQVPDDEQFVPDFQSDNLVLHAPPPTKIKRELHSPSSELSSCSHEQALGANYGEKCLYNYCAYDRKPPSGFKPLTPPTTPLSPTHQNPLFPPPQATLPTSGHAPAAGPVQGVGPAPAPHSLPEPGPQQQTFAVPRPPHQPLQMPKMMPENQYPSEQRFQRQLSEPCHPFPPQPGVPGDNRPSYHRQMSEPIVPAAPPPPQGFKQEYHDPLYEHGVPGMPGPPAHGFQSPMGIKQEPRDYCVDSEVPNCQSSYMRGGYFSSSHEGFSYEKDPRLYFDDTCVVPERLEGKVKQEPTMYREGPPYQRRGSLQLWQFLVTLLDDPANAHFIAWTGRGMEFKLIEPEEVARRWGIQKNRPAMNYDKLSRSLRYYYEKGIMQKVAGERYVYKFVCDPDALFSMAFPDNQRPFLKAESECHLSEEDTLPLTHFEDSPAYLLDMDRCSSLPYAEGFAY
Sequence of SPIB (Q01892 whole entry): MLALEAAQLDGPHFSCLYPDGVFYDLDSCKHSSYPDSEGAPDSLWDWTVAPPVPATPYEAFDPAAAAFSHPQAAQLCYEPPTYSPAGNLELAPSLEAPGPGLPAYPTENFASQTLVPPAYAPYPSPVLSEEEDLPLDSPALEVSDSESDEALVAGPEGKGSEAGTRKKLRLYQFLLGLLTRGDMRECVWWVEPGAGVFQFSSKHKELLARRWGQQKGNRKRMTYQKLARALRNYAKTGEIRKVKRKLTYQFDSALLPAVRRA
Sequence of ETV1 (P50549 whole entry): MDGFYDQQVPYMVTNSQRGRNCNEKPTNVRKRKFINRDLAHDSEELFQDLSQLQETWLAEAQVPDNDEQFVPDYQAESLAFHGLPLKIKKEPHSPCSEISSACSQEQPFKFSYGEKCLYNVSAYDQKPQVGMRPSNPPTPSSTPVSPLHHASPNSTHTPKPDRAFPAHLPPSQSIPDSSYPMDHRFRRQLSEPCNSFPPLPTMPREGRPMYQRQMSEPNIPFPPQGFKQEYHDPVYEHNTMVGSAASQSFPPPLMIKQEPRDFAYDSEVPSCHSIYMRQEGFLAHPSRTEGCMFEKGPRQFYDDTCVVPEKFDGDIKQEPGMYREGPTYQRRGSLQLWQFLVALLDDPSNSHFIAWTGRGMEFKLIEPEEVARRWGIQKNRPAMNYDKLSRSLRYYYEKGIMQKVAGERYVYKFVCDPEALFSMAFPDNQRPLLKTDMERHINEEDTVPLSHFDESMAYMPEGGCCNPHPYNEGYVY
Sequence of ELF1 (P32519 whole entry): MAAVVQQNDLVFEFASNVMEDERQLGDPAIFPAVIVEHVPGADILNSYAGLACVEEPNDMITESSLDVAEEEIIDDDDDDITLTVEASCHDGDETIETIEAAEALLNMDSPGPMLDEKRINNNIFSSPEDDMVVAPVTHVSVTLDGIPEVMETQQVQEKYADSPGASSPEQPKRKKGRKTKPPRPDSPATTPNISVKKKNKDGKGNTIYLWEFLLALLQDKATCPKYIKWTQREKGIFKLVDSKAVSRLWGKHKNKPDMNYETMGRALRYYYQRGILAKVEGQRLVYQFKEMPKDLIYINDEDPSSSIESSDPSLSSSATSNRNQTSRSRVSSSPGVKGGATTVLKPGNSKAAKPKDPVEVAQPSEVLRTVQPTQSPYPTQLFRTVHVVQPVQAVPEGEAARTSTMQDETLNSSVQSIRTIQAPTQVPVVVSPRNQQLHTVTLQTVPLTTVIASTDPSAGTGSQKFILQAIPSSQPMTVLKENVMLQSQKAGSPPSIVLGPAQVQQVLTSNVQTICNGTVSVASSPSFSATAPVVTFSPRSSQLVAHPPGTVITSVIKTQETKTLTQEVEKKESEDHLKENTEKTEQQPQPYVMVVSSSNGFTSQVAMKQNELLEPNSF

As for CATTGT, the binding signal is 1.2 fold enrichment (6-mer frequency, TF over GST control) in the experiment with FLI1; 1.14 fold enrichment (6-mer frequency, TF over GST control) in the experiment with ELK1; 1.19 fold enrichment (6-mer frequency, TF over GST control) with GABPA; 1.12 fold enrichment (6-mer frequency, TF over GST control) in the experiment with ERG; 1.1 fold enrichment (6-mer frequency, TF over GST control) in the experiment with ELF1; 1.14 fold enrichment (6-mer frequency, TF over GST control) in the experiment with EHF. Besides, the binding signal with SPI1 is 1.04 fold enrichment (6-mer frequency, TF over GST control); with SPIB it was 1.04 fold enrichment (6-mer frequency, TF over GST control); with FEV it was 1.09 fold enrichment (6-mer frequency, TF over GST control); in the experiment with ETV5, 1.19 fold enrichment (6-mer frequency, TF over GST control); in the experiment with ELF4, 1.14 fold enrichment (6-mer frequency, TF over GST control); with ETV1 it was 1.14 fold enrichment (6-mer frequency, TF over GST control). In addition, the binding signal with ERF was 1.12 fold enrichment (6-mer frequency, TF over GST control); in the experiment with ETV3L it was 1.19 fold enrichment (6-mer frequency, TF over GST control); with ETS2 it was 1.07 fold enrichment (6-mer frequency, TF over GST control); in the experiment with SPDEF it was 1.11 fold enrichment (6-mer frequency, TF over GST control); in the experiment with ELF5, 1.1 fold enrichment (6-mer frequency, TF over GST control); with ETV3 it was 1.16 fold enrichment (6-mer frequency, TF over GST control). The binding signal with ETV6 is 1.15 fold enrichment (6-mer frequency, TF over GST control).
